Assay results from a collection of fitness landscapes (doi:10.1016/j.celrep.2020.107928).
In all, about 81,000 sequences were measured (“one-hybrid fitness for binding parS DNA”: median about -0.17, highest 2% from about 0.51 on). Many of the other results were omitted from the sample, so the highest values are more common in it than they were.

B1: Caulobacter ParB omega fusion; a variant is named by its letters at X, in order, B8GW30 (parent)
chain: MESVVVGEPGMSEGRRGLGRGLSALLGEVDAAPAQAPGEQLGGSREAPIEILQRNPDQPRRTFREEDLEDLSNSIREKGVLQPILVRPSPDTAGEYQIVAGERAWRAAQRAGLKTVPIMVRELDDLAVLEIGIIENVQRADLNVLEEALSYKVLMEKFERTQENIAQTIGKSXSHVANXMRLLXLPDEVQSYLVSGELTAXHARAIAAAADPVALAKQIIEGGLSVRETEALARKAPNLSAGKSKGGRPPRVKDTDTQALESDLSSVLGLDVSIDHRGSTGTLTITYATLEQLDDLCNRLTRGI

Variants of: B1
Test: one-hybrid fitness for binding parS DNA (scaled: cognate 1, non-cognate 0); higher = stronger binding
Conditions: with parS DNA site
Summary of the method: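 Pre- and post-selection plasmids were Illumina-sequenced, three replicate libraries were pooled, and any variant with under 10 reads was removed. The libraries were Caulobacter ParB with four specificity codons randomised, selected in E. coli USO through a HIS3 reporter whose site is 19 bp from the promoter. Cells grew 48 hours at 37°C on M9 without histidine, with 0.1 mM IPTG and 5 mM 3-AT. Fitness is the log change in variant-to-wild-type read ratio, rescaled against cognate and non-cognate.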

one-hybrid fitness for binding parS DNA, 0.258:
RIND

one-hybrid fitness for binding parS DNA, 0.793:
RFDC
RYKS

one-hybrid fitness for binding parS DNA, 0.79:
RWNC
RFAT

one-hybrid fitness for binding parS DNA, 0.94:
RFNC

one-hybrid fitness for binding parS DNA, 0.984:
RQTS

one-hybrid fitness for binding parS DNA, 0.871:
RAIG

one-hybrid fitness for binding parS DNA, 0.977:
RIHC

one-hybrid fitness for binding parS DNA, 0.796:
RLKA

one-hybrid fitness for binding parS DNA, 0.965:
RCVC

one-hybrid fitness for binding parS DNA, 0.635:
RWDC

one-hybrid fitness for binding parS DNA, 1.01:
RCAS
RQTG
RTFG

one-hybrid fitness for binding parS DNA, 0.853:
RNAG

one-hybrid fitness for binding parS DNA, 0.847:
RIRC

one-hybrid fitness for binding parS DNA, 0.775:
RSVC

one-hybrid fitness for binding parS DNA, 0.55:
RHCA

one-hybrid fitness for binding parS DNA, ≤ 0.2:
CKQG
NSAT
RQVF
RQKK
RQKR
RQVR
RWDM
RWNR
GKCT
STTT
WKGT
SGKS
RITI
RAIF
RDPG
RAIH
RAPH
RPPG
RAPD
NVNI
DVVY
LLTC
GHGR
HSMG
ATMR
RSAD
RSAP
RPAS
RCAP
NQVG
TRNP
TIYS
IDLD
SILM
LWSP
SLKT
GRNC
RPRS
RCYP
RPYS
RSRD
RCRD
SCVM
FTPD
ALCC
WPLG
IPVF
FYHT
RIDD
RPNY
TGRK
MPPM
WDNC
KSER
STLE
DQQL
GHWC
KPDR
TRSC
NTIS
RPCA
RGCA
QSLF
QAWS
ATLF
PAPL
PDPW
DFDR
QQYT
KPHF
DHCA
LGTH
RQTK
RQTP
RQTQ
RQTH
KANM
NRAG
PIVT
QDIR
IPSC
PVWG
CTRC
QFWR
VWSI
QVFN
RFNE
NFDC
RFDF
AFNC
PPHC
DNGY
RIHK
RIHQ
RILR
RIYR
RIYQ
RNGM
LKKY
QVQI
YEHV
QGHV
HFFL
LRSA
AADE
CFNA
WWKS
ECSL
PWPM
PHSN
LVPK
MIPM
QNKH
NKQR
RIDQ
RICP
RIRQ
RIDK
QALV
MYER
ARTT
ANKV
AYCY
ALWS
ECMV
RYVQ
RYVF
RYKR
TTLV
DFAT
RFFM
RFFF
NFAT
QAHK
TRYI
RYKD
RYKP
TITP
LFYR
HYYD
DGDR
RINR
RINE
RIDP
QLMK
SRNE
GGVR
RSWP
RPWS
RMWD
RMWP
RSWD
PQAF
RMKV
CHNG
TAAQ
SDSD
GVLC
TGNL
DKAR
AWNT
KHTD
YNPS
QHAY
RTFK
TEAR
CSDF
IWPL
CTLY
PPSK
YQCG
ALKA
CLKA
DLVA
NLVA
LHAG
QGGK
TMSY
QLMM
SQKG
RPVC
RSVD
RSVH
REVC
AWDA
HGSI
DKKR
SPNA
LWAR
VAPG
RNFR
RNFY
RNAR
NIRE
HAKP
CTSH
HSAT
REAF
LGNC
RMVK
RMKR
RMKP
RMVL
FQCR
TNCV
IAED
TLGD
IMTY
HASR
WPLT
RLSP
RLHD
RLCR
RLLK

one-hybrid fitness for binding parS DNA, 0.582:
RFFT

one-hybrid fitness for binding parS DNA, 0.987:
RIDS

one-hybrid fitness for binding parS DNA, 0.633:
RMCA

one-hybrid fitness for binding parS DNA, 0.877:
RCRS

one-hybrid fitness for binding parS DNA, 0.359:
RNAY

one-hybrid fitness for binding parS DNA, 0.579:
RSCA

one-hybrid fitness for binding parS DNA, 0.259:
RISH

one-hybrid fitness for binding parS DNA, 0.513:
RINY

one-hybrid fitness for binding parS DNA, 0.462:
RYYY

one-hybrid fitness for binding parS DNA, 0.677:
RCCA

one-hybrid fitness for binding parS DNA, 0.846:
RKKA

one-hybrid fitness for binding parS DNA, 0.973:
RLHC

one-hybrid fitness for binding parS DNA, 0.923:
RINS

one-hybrid fitness for binding parS DNA, 0.282:
RICF

one-hybrid fitness for binding parS DNA, 0.971:
RMVG

one-hybrid fitness for binding parS DNA, 0.442:
RLHN

one-hybrid fitness for binding parS DNA, 0.828:
RQVC

one-hybrid fitness for binding parS DNA, 0.752:
RYKC

one-hybrid fitness for binding parS DNA, 0.97:
RILC

one-hybrid fitness for binding parS DNA, 0.976:
RYVS

one-hybrid fitness for binding parS DNA, 0.81:
RCPG

one-hybrid fitness for binding parS DNA, 0.43:
RQTN

one-hybrid fitness for binding parS DNA, 0.221:
RWNM

one-hybrid fitness for binding parS DNA, 0.955:
RINC

one-hybrid fitness for binding parS DNA, 0.211:
RQTF

one-hybrid fitness for binding parS DNA, 0.964:
RIYC

one-hybrid fitness for binding parS DNA, 0.396:
RIDY

one-hybrid fitness for binding parS DNA, 1.09:
RCWS

one-hybrid fitness for binding parS DNA, 0.401:
RCWN

one-hybrid fitness for binding parS DNA, 0.21:
RTAH

one-hybrid fitness for binding parS DNA, 0.348:
RNCA

one-hybrid fitness for binding parS DNA, 1.05:
RMWS

one-hybrid fitness for binding parS DNA, 0.416:
RSRN

one-hybrid fitness for binding parS DNA, 0.569:
RAPG

one-hybrid fitness for binding parS DNA, 0.907:
RYVC

one-hybrid fitness for binding parS DNA, 0.369:
RYKM

one-hybrid fitness for binding parS DNA, 0.206:
RQEF

one-hybrid fitness for binding parS DNA, 0.929:
RQTT
RMKG

one-hybrid fitness for binding parS DNA, 0.866:
RIDC

one-hybrid fitness for binding parS DNA, 0.567:
RLVA

one-hybrid fitness for binding parS DNA, 0.485:
RLCY

one-hybrid fitness for binding parS DNA, 0.217:
RQTD

one-hybrid fitness for binding parS DNA, 0.995:
RLCC

one-hybrid fitness for binding parS DNA, 1.03:
RING

one-hybrid fitness for binding parS DNA, 0.503:
RKCA

one-hybrid fitness for binding parS DNA, 1:
RCYS
RTAG
RLLC

one-hybrid fitness for binding parS DNA, 0.357:
RYVY

one-hybrid fitness for binding parS DNA, 0.92:
RICC

one-hybrid fitness for binding parS DNA, 0.209:
RISP
RVGW

one-hybrid fitness for binding parS DNA, 0.331:
RQTM

one-hybrid fitness for binding parS DNA, 0.926:
RQKC

one-hybrid fitness for binding parS DNA, 0.231:
RIDH

one-hybrid fitness for binding parS DNA, 0.253:
RYVH

one-hybrid fitness for binding parS DNA, 0.266:
RLSH

one-hybrid fitness for binding parS DNA, 0.201:
RINF

one-hybrid fitness for binding parS DNA, 0.333:
RILM

one-hybrid fitness for binding parS DNA, 0.514:
RYKY

one-hybrid fitness for binding parS DNA, 0.381:
RINM

one-hybrid fitness for binding parS DNA, 0.98:
RLSC

one-hybrid fitness for binding parS DNA, 0.505:
RLLY

one-hybrid fitness for binding parS DNA, 0.966:
RQTC

one-hybrid fitness for binding parS DNA, 0.364:
RYVN

one-hybrid fitness for binding parS DNA, 0.572:
RTCA

one-hybrid fitness for binding parS DNA, 0.311:
RTAM

one-hybrid fitness for binding parS DNA, 0.284:
RINH

one-hybrid fitness for binding parS DNA, 0.388:
RIDN

one-hybrid fitness for binding parS DNA, 0.913:
RSRS

one-hybrid fitness for binding parS DNA, 0.479:
RTFY

one-hybrid fitness for binding parS DNA, 0.969:
RISC

one-hybrid fitness for binding parS DNA, 0.831:
RIDG

one-hybrid fitness for binding parS DNA, 0.989:
RSWS

one-hybrid fitness for binding parS DNA, 0.527:
RKVA

one-hybrid fitness for binding parS DNA, 0.264:
RWDY

one-hybrid fitness for binding parS DNA, 0.662:
RNFG

one-hybrid fitness for binding parS DNA, 0.998:
RSAS

one-hybrid fitness for binding parS DNA, 0.241:
RQLF

one-hybrid fitness for binding parS DNA, 0.247:
RIRF

one-hybrid fitness for binding parS DNA, 0.317:
RWCA
